We go through 29 compounds from ChEMBL document CHEMBL1157539, “Thousands of chemical starting points for antimalarial lead identification” (Nature, 2010).

The Inhibition is the relative decrease from the control value, in per cent.

Residues, ends and D or L forms follow the SMILES beside them. *: point of attachment. Boc = CC(C)(C)OC(=O)*

For this experiment, the system named is HepG2. The experiment is described as follows: GSK_TCMDC: Percent inhibition of human HepG2 cell line. Test compounds present at 10uM. It is filed as functional.
Consider `COc1cc(NC(=O)/C=C/c2cc3ccccc3n2C)ccc1OCCN(C(C)C)C(C)C.Cl`, for which the Inhibition worked out at 16%. For the compound `COc1ccc(OC)c2c1CCN(CCN1CCC(C(=O)Nc3ccc(C(=O)Nc4ccc(Cl)cc4)cc3)CC1)C2`, the Inhibition is reported as 25%.

With `O=C(c1ccco1)N1CCN(c2ccc([N+](=O)[O-])c(NC3CC3)c2)CC1`, the Inhibition is on record as 0%. As for `COc1cc2nc(NCC3CCN(C(=O)c4ccc(-c5ccc(C(=O)N(C)C)cc5C)cc4)CC3)nc(N)c2cc1OC`, the Inhibition was 2%. In the case of `CCOC(=O)c1c(SCc2cccc(F)c2F)[nH]c2ccccc2c1=O` it was 1%; in that of `COc1ccc(-c2c3c(=O)n(C)c(=O)n(C)c3c3nnc4ccccc4n23)cc1`, 0%. As to `O=C(O)C(F)(F)F.c1ccc2[nH]c(-c3ccc(-c4ccc(CN5CCCCC5)cc4)cc3)nc2c1`, the Inhibition worked out at 27%. As for `CC1CCCN1Cc1ccc(-c2ccc3c(=O)cc(CCc4cccc(F)c4F)n(CC(=O)N(C)Cc4ccc(-c5ccc(C(F)(F)F)cc5)cc4)c3n2)cc1.O=C(O)C(O)C(O)C(=O)O` (centres undefined), the Inhibition came out at 0%. For the compound `Cc1ccc2[nH]c(-c3cc(-c4ccc(CO)cc4)cnc3N)nc2c1.O=C(O)C(F)(F)F`, the Inhibition was 52%. `COc1ccc2nc3ccccc3c(NCCN3CCN(C)CC3)c2c1` gave an Inhibition of 11%.

In the case of `O=C(O)C(F)(F)F.O=[N+]([O-])c1cccc(CNCC2CCC(CNCc3cccc([N+](=O)[O-])c3)CC2)c1` (centres undefined), the Inhibition is given as 39%. As for `Cc1ccccc1C1CCN(c2ccc(NC(=O)c3ccc(Cl)nc3)cc2)CC1.O=C(O)C(F)(F)F`, the Inhibition is 43%.

Consider `O=C(Nc1cccc(-c2cccc(-c3nc4ccccc4[nH]3)c2)c1)c1csnn1`, for which the Inhibition worked out at 31%.

As for `Nc1cc(/C=C/c2ccc([N+](=O)[O-])s2)nc2ccccc12`, the Inhibition came to 89%. As for `COc1ccc(NC(=O)[C@H](Cc2ccccc2)Nc2cc(C)nc(NCCc3ccccc3OC)n2)cc1.O=C(O)C(F)(F)F`, the Inhibition worked out at 10%. In the case of `COc1cccc(CNC(=O)c2ccnc(-c3cccc(CN(C)C4CCN(C)CC4)c3)c2)c1.O=C(O)C(F)(F)F` it was 19%.

For `NC1=NC2(CCCCC2)N(OCCCCCCCCNc2nc(N)nc(N)n2)C(N)=N1.O=C(O)C(F)(F)F`, the Inhibition came to 44%. In the case of `O=C(/C=C/C=C/c1ccc(Cl)c(Cl)c1)NCCCCCN1CCCC2CCCCC21` (centres undefined) it was 41%; in that of `COc1cccc(CN2CCCC(COC(c3ccc(F)cc3)c3ccc(F)cc3)C2)c1O` (centres undefined), 24%. Turning to `CCNC(=O)Nc1ccc(N(C)c2ccnc(Nc3ccc(CS(C)(=O)=O)cc3)n2)cc1.Cl`, the Inhibition was found to be 0%. For `CC(C)c1ccc(-c2noc(SCC(=O)N(C)c3ccc(F)cc3)n2)cc1` the value was 7%. Compound `Cc1cc2nc(-c3cc(Br)ccc3O)c(-c3cc(Br)ccc3O)nc2cc1C` displayed an Inhibition of 2%.

In the case of `O=C(Cn1c(CCc2cccc(F)c2F)cc(=O)c2ccccc21)N(CCN1CCCCC1)Cc1ccc(-c2ccc(C(F)(F)F)cc2)cc1.O=C(O)C(O)C(O)C(=O)O`, the Inhibition was found to be 9%.

Regarding `COC(=O)CC[C@H](NC(=O)[C@H](C)NC(=O)OC(C)(C)C)C(=O)OC` (Boc-Ala-Glu(OMe)-OMe), the Inhibition turned out to be 12%. In the case of `Cl.NCCCOc1cnc(-c2ccccc2)c2nc(-c3nonc3N)n(CCc3ccccc3)c12` it was 56%; in that of `Oc1c(C=Nn2cnnc2)sc2ccccc12`, 0%. In turn, `Cl.c1ccc(-c2cc(NCCNc3cc(-c4ccccc4)nc4ccccc34)c3ccccc3n2)cc1` registered an Inhibition of 0%. For `Cl.FC(F)(F)c1cc(Nc2ncnc3ccc(Br)cc23)ccc1OCc1ccccc1` the value was 12%; for `CCCCCCCNCc1c(O)ccc2c(CNCCCCCCC)c(O)ccc12.Cl`, 29%.
